About 83,000 compounds went through this panel and 20% of them were active in at least one assay; those are over-represented in the sample as a whole.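 The endpoint reported here, percent growth, reads 100 for growth as untreated, 0 for no net growth and -100 for all cells dead.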 Calls of active or inactive are those of the source. How the source made its calls: active means growth percent below 10; inactive means the rest.
How the values were obtained:
Test in all cases: NCI-60 one-dose screen, 48 h (100 = growth as untreated, 0 = no growth, -100 = all killed)
Details in all cases: 10 µM unless noted
SK-MEL-2 melanoma = system: SK-MEL-2 melanoma
EKVX NSCLC = system: EKVX NSCLC
SN12C renal = system: SN12C renal
UO-31 renal = system: UO-31 renal
TK-10 renal = system: TK-10 renal
ACHN renal = system: ACHN renal
A498 renal = system: A498 renal
CCRF-CEM leukemia = system: CCRF-CEM leukemia
MOLT-4 leukemia = system: MOLT-4 leukemia
SR leukemia = system: SR leukemia

Measured: growth

C/C(=N\NC(=O)c1ccncc1)c1ccc(N)cc1
inactive: SK-MEL-2 melanoma 105% | EKVX NSCLC 101% | SN12C renal 97.1% | UO-31 renal 89.5% | TK-10 renal 103% | ACHN renal 109% | A498 renal 90.6% | CCRF-CEM leukemia 92% | MOLT-4 leukemia 92.4% | SR leukemia 85.8%

Cc1ccn2c3c(c(C(=O)O)c2c1)C(=O)c1ccccc1C3=O
inactive: SK-MEL-2 melanoma 68.9% | EKVX NSCLC 83% | SN12C renal 78.8% | UO-31 renal 63.7% | TK-10 renal 142% | ACHN renal 86.2% | A498 renal 89.2% | CCRF-CEM leukemia 89.5% | MOLT-4 leukemia 84.8% | SR leukemia 80%

COC(=O)c1ccc(NC(=O)CSc2nc(-c3ccc(F)cc3)nc3ccccc23)cc1
inactive: SK-MEL-2 melanoma 99.8% | EKVX NSCLC 91.4% | SN12C renal 79.3% | UO-31 renal 82.3% | TK-10 renal 113% | ACHN renal 97.4% | A498 renal 99.6% | CCRF-CEM leukemia 85.7% | MOLT-4 leukemia 89% | SR leukemia 78%

CC(=O)OC[C@]12CC[C@@H](c3cn(Cc4ccc(Cn5cc([C@@H]6CC[C@]7(COC(C)=O)CC[C@]8(C)[C@H](CC[C@@H]9[C@@]%10(C)CC[C@H](OC(C)=O)C(C)(C)[C@@H]%10CC[C@]98C)[C@@H]67)nn5)cc4)nn3)[C@@H]1[C@H]1CC[C@@H]3[C@@]4(C)CC[C@H](OC(C)=O)C(C)(C)[C@@H]4CC[C@@]3(C)[C@]1(C)CC2
inactive: SK-MEL-2 melanoma 97% | EKVX NSCLC 104% | SN12C renal 106% | UO-31 renal 90.7% | TK-10 renal 95.1% | ACHN renal 97.1% | A498 renal 105% | CCRF-CEM leukemia 102% | MOLT-4 leukemia 97.1% | SR leukemia 98%

Cn1c2c(c3ccc(-c4ccn[nH]4)cc3c1=O)C(=O)c1ccccc1-2
inactive: SK-MEL-2 melanoma 118% | EKVX NSCLC 20.2% | UO-31 renal 19.2% | TK-10 renal 71.6% | A498 renal 60%
active: SN12C renal 7.3% | ACHN renal -8.82% | CCRF-CEM leukemia 2.31% | MOLT-4 leukemia -1.45% | SR leukemia 1.32%

Cc1ccc(C2CC(c3ccc(Nc4nc(NCCO)nc(NCCO)n4)cc3)=NN2c2ccc(Cl)cc2)cc1 (stereo not given)
inactive: SK-MEL-2 melanoma 70.6% | EKVX NSCLC 65.7% | SN12C renal 82.4% | UO-31 renal 62.3% | TK-10 renal 82.6% | ACHN renal 52.2% | A498 renal 86.1% | CCRF-CEM leukemia 31.8% | MOLT-4 leukemia 32.3% | SR leukemia 26.2%

COc1cc(C2CC(c3ccc(Nc4nc(NCCO)nc(NCCO)n4)cc3)=NN2c2cc(Cl)cc(Cl)c2)cc(OC)c1OC (stereo not given)
active: TK-10 renal -25.7% | SR leukemia -9.38%
inactive: SK-MEL-2 melanoma 85% | EKVX NSCLC 35.2% | SN12C renal 13.1% | UO-31 renal 49.4% | ACHN renal 67.3% | A498 renal 96.8% | CCRF-CEM leukemia 19.3% | MOLT-4 leukemia 16.3%

C=CCn1c(SCC(=O)Nc2ccc(C(=O)/C=C/c3ccc(Cl)cc3)cc2)nnc1-c1cc(OC)c(OC)c(OC)c1
inactive: SK-MEL-2 melanoma 103% | EKVX NSCLC 92.3% | SN12C renal 79.7% | UO-31 renal 66.5% | TK-10 renal 102% | ACHN renal 106% | A498 renal 82.5% | CCRF-CEM leukemia 84.6% | MOLT-4 leukemia 70.8% | SR leukemia 72.9%

COc1c(O)cc2oc3cc(O[C@@H]4OC(C)[C@@H](O)[C@H](O)C4O)c(CC=C(C)C)c(O)c3c(=O)c2c1CC=C(C)C (stereo not given in full)
inactive: SK-MEL-2 melanoma 90.5% | EKVX NSCLC 82% | SN12C renal 99.7% | UO-31 renal 80.3% | TK-10 renal 92.6% | ACHN renal 102% | A498 renal 67.9% | CCRF-CEM leukemia 83.5% | MOLT-4 leukemia 65.1% | SR leukemia 103%

C=C1C(=O)O[C@H]2[C@H]1CC/C(COC(=O)CCCCCCCCC(=O)OC/C1=C/CC[C@@]3(C)O[C@H]3[C@H]3OC(=O)C(=C)[C@@H]3CC1)=C\CC[C@@]1(C)O[C@@H]21
inactive: SK-MEL-2 melanoma 22% | A498 renal 96.8%
active: EKVX NSCLC 8.84% | SN12C renal -1.39% | UO-31 renal -75.2% | TK-10 renal 0.838% | ACHN renal -23.2% | CCRF-CEM leukemia 2.5% | MOLT-4 leukemia 3.83% | SR leukemia -2.09%

C=C(C)[C@@H]1CC[C@]2(C(=O)N=C=S)CC[C@]3(C)[C@H](CC[C@@H]4[C@@]5(C)CCC(=O)C(C)(C)[C@@H]5CC[C@]43C)[C@@H]12
inactive: SK-MEL-2 melanoma 27.3% | EKVX NSCLC 32.4% | SN12C renal 19.2% | UO-31 renal 34.8% | TK-10 renal 42.3% | ACHN renal 27.6% | A498 renal 25.3% | CCRF-CEM leukemia 28.1% | MOLT-4 leukemia 25.6% | SR leukemia 27.6%

CC(C)(C)c1nn(-c2ccccc2)c2c1COCN2Cc1ccc(Cl)cc1
inactive: SK-MEL-2 melanoma 94.1% | EKVX NSCLC 98.8% | SN12C renal 96.7% | UO-31 renal 85.2% | TK-10 renal 117% | ACHN renal 89.1% | A498 renal 85.1% | CCRF-CEM leukemia 64.5% | MOLT-4 leukemia 68.1% | SR leukemia 47.2%

Cc1cnc(SCc2ccc(Cl)cc2Cl)nc1Nc1ccc(Cl)c(Cl)c1
inactive: SK-MEL-2 melanoma 87.9% | EKVX NSCLC 94.2% | SN12C renal 93% | UO-31 renal 74.6% | TK-10 renal 100% | ACHN renal 96.4% | A498 renal 85.7% | CCRF-CEM leukemia 85.6% | MOLT-4 leukemia 59.5% | SR leukemia 72%

COc1ccc(OCC(=O)OC(C)C)cc1
inactive: SK-MEL-2 melanoma 109% | EKVX NSCLC 99% | SN12C renal 96.8% | UO-31 renal 89.6% | TK-10 renal 92.9% | ACHN renal 108% | A498 renal 92% | CCRF-CEM leukemia 112% | MOLT-4 leukemia 91.1% | SR leukemia 91.9%

Cc1cc2ccccc2c[n+]1CC(=O)c1ccc(-c2ccccc2)cc1
inactive: SK-MEL-2 melanoma 84.3% | EKVX NSCLC 54.8% | SN12C renal 55.4% | UO-31 renal 61.5% | TK-10 renal 68.5% | ACHN renal 79.4% | A498 renal 56.5% | CCRF-CEM leukemia 53.4% | MOLT-4 leukemia 49.3% | SR leukemia 54.7%

N#CC1C(c2ccc(Cl)cc2)=Nc2c(c(-c3ccccc3)nn2-c2ccccc2)C12C(=O)Nc1ccc(Cl)cc12 (stereo not given)
inactive: SK-MEL-2 melanoma 71.3% | EKVX NSCLC 40.1% | SN12C renal 60.2% | UO-31 renal 22.6% | TK-10 renal 47.8% | ACHN renal 36.6% | A498 renal 60.3% | CCRF-CEM leukemia 19.2% | MOLT-4 leukemia 15.3% | SR leukemia 36.5%

N#Cc1c(-c2ccc(F)cc2)nc(N=Nc2c(O)[nH]c3ccccc23)nc1N1CCOCC1
inactive: SK-MEL-2 melanoma 105% | EKVX NSCLC 77.6% | SN12C renal 30.4% | UO-31 renal 60.4% | TK-10 renal 65.4% | ACHN renal 65.5% | A498 renal 80.8% | CCRF-CEM leukemia 77.4% | MOLT-4 leukemia 95.3% | SR leukemia 88.2%

COc1cc(/C=C/C(=O)/C=C/c2cc3ccc(Cl)cc3n(Cc3ccccc3)c2=O)ccc1O
active: SK-MEL-2 melanoma -13.2% | EKVX NSCLC 8.91% | SN12C renal -18.4% | UO-31 renal -88.9% | ACHN renal -15.4% | CCRF-CEM leukemia 3.16% | MOLT-4 leukemia 5.11% | SR leukemia 1.8%
inactive: TK-10 renal 13.8% | A498 renal 69.2%

COc1ccc(-c2cc(-c3nnc(SCC(=O)Nc4ccc(C(C)=O)cc4)o3)c3ccccc3n2)cc1
inactive: SK-MEL-2 melanoma 40.1% | EKVX NSCLC 23.2% | A498 renal 18.3% | CCRF-CEM leukemia 32.7% | MOLT-4 leukemia 23%
active: SN12C renal -40.5% | UO-31 renal -70.7% | TK-10 renal -28.8% | ACHN renal -11.6% | SR leukemia -19.5%

c1ccc(-c2n(Cc3ccc4ccccc4n3)cc[n+]2Cc2ccc3ccccc3c2)cc1
inactive: EKVX NSCLC 38.4% | UO-31 renal 54.6% | ACHN renal 63.8%
active: SK-MEL-2 melanoma -27% | SN12C renal 4.45% | TK-10 renal -0.737% | A498 renal -2.66% | CCRF-CEM leukemia 4.04% | MOLT-4 leukemia 2.42% | SR leukemia -27.4%

CC(=O)c1ccc(NC(=O)CSc2nnc(-c3cc(-c4ccc(C)cc4)nc4ccccc34)o2)cc1
active: SR leukemia -12.5%
inactive: SK-MEL-2 melanoma 81.5% | EKVX NSCLC 78.3% | SN12C renal 20% | UO-31 renal 11.5% | TK-10 renal 43% | ACHN renal 63.6% | A498 renal 70.5% | CCRF-CEM leukemia 53.6% | MOLT-4 leukemia 43.5%

O=[N+]([O-])c1ccc(N=Nc2c(O)c(N=Nc3cc([N+](=O)[O-])cc([N+](=O)[O-])c3O)cc(N=Nc3cc(S(=O)(=O)O)cc4cc(S(=O)(=O)O)cc(O)c34)c2O)cc1
inactive: SK-MEL-2 melanoma 100% | EKVX NSCLC 102% | SN12C renal 101% | UO-31 renal 83.2% | TK-10 renal 98.6% | ACHN renal 101% | A498 renal 107% | CCRF-CEM leukemia 97.2% | MOLT-4 leukemia 86.7% | SR leukemia 86.1%

From PubChem BioAssay (NCI)
